Test results from PubChem BioAssay (NCATS).
Calls of active or inactive are those of the source. Calls come from the whole dose curve; as a rule, active = well fitted cell-killing curve with a large enough effect; inconclusive = small, poorly fitted or top-dose-only effect; inactive = flat fitted curve, though single readings scatter.

Experiment: Cell Viability - LYMP1-002 - Assay at 24 hr (AID 993)
Conditions: LYMP1-002 lymphoblastoid cells viability; series mostly up to 92.2 µM
From the text: NIH Chemical Genomics Center [NCGC]
NIH Molecular Libraries Screening Centers Network [MLSCN]
National Institutes of Environmental Health Sciences [NIEHS]
National Toxicology Program [NTP]
We have developed a 1536-well cell-based assay for quantitative high throughput screening (qHTS) against a number of cell lines to determine in vitro cytotoxicity of small molecules. This particular assay uses a human lymphoblastoid cell line (LYMP1-002) purchased from Coriell Institute for Medical Research.
NCGC Assay Protocol Summary:
The CellTiter-Glo luminescent cell viability assay (Promega) is a homogeneous method to measure the number of viable cells in culture. The end point readout of this assay is based on quantitation of intracellular ATP, an indicator of metabolic activity, using the luciferase reaction. Luciferase catalyzes the oxidation of beetle Luciferin to oxyluciferin and light in the presence of ATP. The luminescent signal is proportional to amount of ATP present.
Using the CellTiter-Glo luminescent cell viability assay, the amount of cellular ATP was measured in the lymphoblastoid cell line with complete culture medium following compound treatment for 24 hours. The assay was performed in opaque white Kalypsys 1536-well plates. In the screen, tetraoctylammonium bromide was used as positive control. Library compounds were measured for their ability to cause acute toxicity in the cell line, as reflected by a decrease in intracellular ATP levels, in a concentration-dependent manner. […] AC50 values were determined from concentration-response data modeled with the standard Hill equation.
qHTS protocol for CellTiter Glo lymphoblastoid cellular assay
[Step] [Parameter] [Value] [Description]
1. Reagent; 5 uL; 2500 lymphoblastoid cells/well
2. Time; 5 hr; 37 C incubation
4. Controls; 23 nL; Tetraoctylammonium bromide 6.4pM to 92 uM
5. Time; 24 hr; 37 C incubation
6. Reagent; 5 uL; CellTiter Glo reagent
7. Time; 30 min; Room Temperature
8. Detection; Luminescence; Viewlux plate reader
Keywords: cell viability, cytotoxicity, lymphoblastoid cell line, luminescence, NTPHTS, NTPHTS_NCGC, NIEHS, DSSTox, MLSMR, MLSCN, NIH Roadmap, qHTS, NCGC

Compound | outcome
CC(C)C(=O)Nc1ccc([N+](=O)[O-])c(C(F)(F)F)c1 | inactive
COc1ccc2[nH]cc(CCNC(C)=O)c2c1 | inactive
Cc1cn([C@H]2C[C@H](N=[N+]=[N-])[C@@H](CO)O2)c(=O)[nH]c1=O | inactive
COc1ccc2c(c1)c(CC(=O)O)c(C)n2C(=O)c1ccc(Cl)cc1 | inactive
Nc1c2c(nc3ccccc13)CCCC2 | inactive
CC(COc1ccccc1)N(CCCl)Cc1ccccc1 (stereo not given) | inactive
Clc1ccc(C(c2ccccc2Cl)C(Cl)Cl)cc1 (stereo not given) | inactive
COc1ccc(CCN(C)CCCC(C#N)(c2ccc(OC)c(OC)c2)C(C)C)cc1OC (stereo not given) | inactive
Cc1ccc(-c2cc(C(F)(F)F)nn2-c2ccc(S(N)(=O)=O)cc2)cc1 | inactive
CCC1(c2ccccc2)C(=O)NCNC1=O | inactive
NCCS(=O)(=O)O | inactive
O=c1c(-c2ccc(O)cc2)coc2cc(O)cc(O)c12 | inactive
N[C@@H](Cc1c[nH]c2ccc(O)cc12)C(=O)O | inactive
O=c1[nH]cc(F)c(=O)[nH]1 | inactive
Cn1c(=O)c2c(ncn2C)n(C)c1=O | inactive
Nc1ccn([C@H]2CC[C@@H](CO)O2)c(=O)n1 | inactive
Cn1c(=O)c2[nH]cnc2n(C)c1=O | inactive
CC(C)NCC(O)c1ccc(O)c(O)c1 (stereo not given) | inactive
Cc1cn([C@H]2C=C[C@@H](CO)O2)c(=O)[nH]c1=O | inactive
NS(=O)(=O)c1cc2c(cc1Cl)NCNS2(=O)=O | inactive
